Assay results published in PubChem BioAssay AID2130 (The Scripps Research Institute Molecular Screening Center, 2009).
Screen size: about 320,000 compounds; about 1,700 (0.53%) were called active.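 How the source made its calls: active means inhibition above the campaign mean of all compounds plus 3 SD (cut at about 26% in these data); inactive means the rest.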 This excerpt belongs to a sample that is enriched for actives.

The molecules below were run against Protein phosphatase methylesterase 1 (Homo sapiens) (UniProt Q9Y570) (assay: PME-1 inhibitors via competitive probe labeling, primary screen, biochemical, fluorescence polarization, FP-Rh probe, HTS (AID 2130;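 further: competitive labeling of PME-1 active site by serine hydrolase directed probe; 0% = PME-1 with DMSO and 100% = wells lacking PME-1 enzyme; inhibitors block probe labeling so polarization falls and inhibition rises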)). Settings: recombinant PME-1, FP-Rh probe fluorescence polarization; at 5.9 µM; hits give high values.
Chain of Protein phosphatase methylesterase 1 (Homo sapiens) (Q9Y570 whole entry, looked up): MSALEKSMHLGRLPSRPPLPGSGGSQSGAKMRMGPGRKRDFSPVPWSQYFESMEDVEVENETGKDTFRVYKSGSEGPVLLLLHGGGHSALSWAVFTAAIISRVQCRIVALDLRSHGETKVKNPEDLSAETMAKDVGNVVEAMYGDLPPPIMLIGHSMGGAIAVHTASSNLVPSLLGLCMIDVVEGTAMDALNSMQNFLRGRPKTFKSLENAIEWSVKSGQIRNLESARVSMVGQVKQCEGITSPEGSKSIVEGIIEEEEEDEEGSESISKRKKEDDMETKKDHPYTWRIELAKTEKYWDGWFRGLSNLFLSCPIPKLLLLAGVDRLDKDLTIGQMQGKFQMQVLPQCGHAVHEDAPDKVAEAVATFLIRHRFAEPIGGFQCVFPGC
`COc1ccc(C(=O)OC(C)C(=O)NC2CCCC2)cc1S(=O)(=O)N1CCOCC1` (stereo not given) was tested, and the inhibition was 2.8% (inactive). With `CCOC(=O)c1c(C)oc(C)c(C(=O)OCC)c1=O` the inhibition was 2.67% (inactive). `CC(=O)N1CCc2c(sc(NC(=O)CCS(=O)(=O)c3ccccc3)c2C#N)C1` was tested, and the inhibition was -1.35% (inactive). For `CCC(C(=O)NC1CCCC1)N(C(=O)Cn1nnc(-c2ccc(C)o2)n1)c1ccc(OC)c(OC)c1` (stereo not given), the inhibition was 2.08% (inactive). In the case of `O=C(NCCc1c[nH]c2ccccc12)c1cccc(Br)c1`, the inhibition is reported as 4.14% (inactive). In the case of `Cc1occc1C(=O)NC1CCCN(Cc2ccc(CC(C)C)cc2)C1` (stereo not given), the inhibition is reported as 5.69% (inactive). In the case of `Cc1ccc(Cn2nnc3c(=O)[nH]c(C4CCN(S(=O)(=O)/C=C/c5ccccc5)CC4)nc32)cc1`, the inhibition is reported as 31.4% (active). In the case of `CC(C)(C)OC(=O)NNc1c2ccccc2nc2ccccc12`, the inhibition is reported as 17.6% (inactive). In the case of `CCc1ccc(C(=O)CSc2nnc(C)c(=O)[nH]2)cc1`, the inhibition is reported as -6.05% (inactive). In the case of `Nc1nonc1-n1nnc(C(=O)N/N=C/C2CCCCC2)c1-c1ccccc1`, the inhibition is reported as 2.24% (inactive). For `Cc1cccc(C)c1NC(=S)N1CCCCCC1`, the inhibition was -3.93% (inactive). For `COc1ccc(NC(=O)CCNC(=O)Cn2cnc3sc4c(c3c2=O)CCCC4)cc1OC`, the inhibition was -4.87% (inactive). In the case of `Cc1cc(C)c(C2C3=C(Nc4c2c(C)nn4-c2ccccn2)c2ccccc2C3=O)c(C)c1` (stereo not given), the inhibition is reported as -4.18% (inactive). With `COC(=O)c1ccc(CN2C(=O)NC(c3ccccc3)(c3ccccc3)C2=O)o1` the inhibition was 0.13% (inactive). `CC(=O)c1c(C)n(-c2ccc(C)cc2)c2ccc(O)cc12` was tested, and the inhibition was -0.87% (inactive). For `COc1ccc(CN(C(=O)CSc2nnc(-c3ccc(OC)c(OC)c3)o2)c2ccc(F)cc2)cc1`, the inhibition was -0.21% (inactive). `CN(Cc1c(F)cccc1Cl)S(=O)(=O)c1cccs1` was tested, and the inhibition was 4.21% (inactive). In the case of `COc1cc(/C=N/Nc2nc3ccccc3s2)ccc1O`, the inhibition is reported as 45.3% (active). In the case of `Cc1ccc(N(C(=O)C(F)(F)F)C(C(=O)NC2CCCCC2)c2ccncc2)cc1C` (stereo not given), the inhibition is reported as 3.24% (inactive). For `CC1CCC(NC(=O)CN(C)S(=O)(=O)c2ccc3c(c2)c(=O)n(C)c(=O)n3C)CC1` (stereo not given), the inhibition was 0.21% (inactive). `Cc1ccccc1N1CC(C(=O)Nc2ccc3c(c2)OCO3)CC1=O` (stereo not given) was tested, and the inhibition was 0.7% (inactive). `CN(Cc1ccccc1)C(=O)c1ccc(NC2=NC3CS(=O)(=O)CC3S2)cc1` (stereo not given) was tested, and the inhibition was 0.07% (inactive). In the case of `COc1ccc(CN(Cc2ccc(OC)cc2)C(=O)c2cccs2)cc1`, the inhibition is reported as 4.18% (inactive). In the case of `COc1ccc(CNC(=O)COc2ccccc2C(=O)c2cnn(-c3ccccc3)c2)cc1OC`, the inhibition is reported as -5.4% (inactive). `Oc1ccc(N=Cc2c(O)ccc3ccccc23)cc1` was tested, and the inhibition was 52.4% (active). With `O=C(Nc1ccnn1C1CCN(Cc2cccc(OCCO)c2)CC1)C1CCCC1` the inhibition was 4.32% (inactive). For `Nc1c(N(Cc2ccco2)C(=O)c2cccc(F)c2)c(=O)[nH]c(=O)n1Cc1ccccc1`, the inhibition was 3.17% (inactive). With `CCOC(=O)C1(Cc2ccccc2C(F)(F)F)CCN(C(=O)c2cc(C)n(C)n2)CC1` the inhibition was -3.56% (inactive). With `COc1cc(/C=N\Nc2nc(-c3cccs3)c(NC(C)=O)s2)ccc1O` the inhibition was 7.62% (inactive). With `COc1ccc(/C=N/Nc2ncnc3sc4c(c23)CCCC4)cc1O` the inhibition was 29.7% (active). `CCN=C1S/C(=C\c2cc(Br)ccc2OCC(=O)OCC)C(=O)N1CC` was tested, and the inhibition was 3.9% (inactive). For `CCN1CCN(C(=O)Cn2nc(C)n3c(cc4c(OC)cccc43)c2=O)CC1`, the inhibition was -4.63% (inactive). For `Cc1cc(C(=O)OCC(=O)Nc2ccc(F)c(F)c2)c(C)o1`, the inhibition was -2.42% (inactive). For `COc1ccnc(Oc2ccccc2)c1-c1ncn[nH]1`, the inhibition was 3.26% (inactive). With `Cc1cccc(Nc2nc(-c3ccccc3)cs2)n1` the inhibition was 9.05% (inactive). With `COc1ccc(C2Nc3ccccc3C(=O)N2c2ccc(F)cc2)cc1Cn1nnc2ccccc21` (stereo not given) the inhibition was 30.4% (active). In the case of `CCOc1ccc(-c2cn(S(=O)(=O)c3cccc4nsnc34)nc2N)cc1`, the inhibition is reported as 2.2% (inactive). With `FC(F)(F)c1nc2ccccc2nc1N/N=C/c1ccc(Cl)cc1` the inhibition was 2.4% (inactive). `CCOC(=O)c1c(N)sc(C(C)=O)c1C` was tested, and the inhibition was 3.77% (inactive). `CC(=O)Nc1ccc(S(=O)(=O)N2CCC(C(=O)N[C@@H](Cc3ccccc3)C(=O)O)CC2)cc1` was tested, and the inhibition was -6.81% (inactive). For `CCCCCN(C(=O)CCC(=O)OCCOc1ccc(OC)cc1)c1c(N)n(CCCC)c(=O)[nH]c1=O`, the inhibition was -1.09% (inactive). In the case of `CCOC(=O)c1ccc(Nc2cc3ccccc3c(=O)[nH]2)cc1`, the inhibition is reported as 51.5% (active). `O=C(Oc1cccc(N2C(=O)C3C4c5ccccc5C(c5ccccc54)C3C2=O)c1)c1ccco1` (stereo not given) was tested, and the inhibition was 2.64% (inactive). `COc1ccccc1OCCn1c(SCC(N)=O)nc2ccccc21` was tested, and the inhibition was -4.12% (inactive). In the case of `COC(=O)CSc1nc2c(c(C3CC=CCC3)c1C#N)CCC2` (stereo not given), the inhibition is reported as -1.86% (inactive). `Nc1nc(CC(=O)CSc2ccc(Cl)cc2)nc(Nc2ccc(F)cc2)n1` was tested, and the inhibition was 0.37% (inactive). `CCNC(=S)N(CCN(CC)CC)Cc1cc2cc3c(cc2[nH]c1=O)OCO3` was tested, and the inhibition was -3.38% (inactive). With `COC(=O)COc1ccc2c(c1C)O/C(=C\c1ccco1)C2=O` the inhibition was -9.46% (inactive). With `O=c1c2sccc2nc(SCc2cc(=O)n3ccccc3n2)n1-c1ccc(Br)cc1` the inhibition was 6.68% (inactive). With `COc1cc(/C=N/NC(=O)c2ccc(N3CCCC3=O)cc2)ccc1O` the inhibition was 5.91% (inactive). For `CONC(=O)c1cc(OCC(F)(F)F)ccc1OCC(F)(F)F`, the inhibition was -6.8% (inactive). With `CCO[C@H]1OC(C(=O)N2CCN(Cc3ccccc3)CC2)=C[C@@H](c2cn(C(C)=O)c3ccccc23)[C@@H]1CCCO` the inhibition was 10.4% (inactive). For `Oc1ccc(/C=N/Nc2nc(-c3ccccc3F)nc3ccccc23)c(O)c1`, the inhibition was 55% (active). With `CSc1ncccc1C(=O)N1CCCC(CCC(=O)NCc2ccccc2F)C1` (stereo not given) the inhibition was -3.09% (inactive). For `CCCN(C(=O)CSc1nnnn1C)c1c(N)n(Cc2ccccc2)c(=O)[nH]c1=O`, the inhibition was 0.95% (inactive). With `COc1ccc(/C=N/Nc2nc3ccccc3o2)cc1OC` the inhibition was 23.1% (inactive). In the case of `CCOc1ccc(S(=O)(=O)N(CC(=O)NCC(F)(F)F)Cc2ccco2)cc1`, the inhibition is reported as -1.32% (inactive). With `CCC(=O)c1ccc(OCC(=O)Nc2ccc3nc(C)sc3c2)cc1` the inhibition was -15.4% (inactive). For `Cc1cc(OCC(=O)NCC(O)c2ccccc2)c2c(C)c(C)c(=O)oc2c1` (stereo not given), the inhibition was 1.37% (inactive). `COCCOC(=O)c1sc(=S)n(CCOC)c1N` was tested, and the inhibition was 35% (active). With `Cc1csc2nc(COC(=O)c3cccc(N(C)C)c3)cc(=O)n12` the inhibition was 3.78% (inactive). In the case of `N#C/C(=C/c1ccc(N2CCCCC2)o1)C(=O)NCCc1c[nH]c2ccccc12`, the inhibition is reported as 31.4% (active). For `O=C(Nc1ccc(C(F)(F)F)cc1)c1cccc(-n2cnnn2)c1`, the inhibition was -9.13% (inactive). With `COc1ccc(C2Nc3ccccc3C(=O)N2Cc2ccccc2)cc1Cn1nnc2ccccc21` (stereo not given) the inhibition was 8.54% (inactive). `COc1cccc(CNC(=O)CN2C(=O)NC(Cc3ccccc3)(c3ccccc3)C2=O)c1` (stereo not given) was tested, and the inhibition was -2.37% (inactive). For `COc1ccccc1-c1sc2ccccc2c1-c1ccc(Br)nc1`, the inhibition was -9.82% (inactive). With `COC(=O)[C@H](C)NC(=O)Nc1ccc(OC(F)(F)F)cc1` the inhibition was 0.46% (inactive). In the case of `Cc1ccc(C2C3=C(Nc4[nH]n(-c5ccccc5)c(=O)c42)c2ccccc2C3=O)cc1` (stereo not given), the inhibition is reported as 36.4% (active). For `Cc1cccc(-c2nc(Nc3ccc(O)cc3)c3ccccc3n2)c1`, the inhibition was 30.6% (active). For `Cc1ccc(N(Cc2ccc(C(=O)Nc3ccccc3C(=O)NCc3ccco3)cc2)S(C)(=O)=O)cc1C`, the inhibition was -28.2% (inactive). In the case of `O=S(=O)(NC1CCCC1)c1ccc(-n2cnnn2)cc1`, the inhibition is reported as -6.91% (inactive). For `O=c1[nH]n(-c2ccc([N+](=O)[O-])cc2)c(=O)c2ccccc12`, the inhibition was 26.6% (active). `COc1ccc(CC(=O)NC2CCSc3ccccc32)cc1OC` (stereo not given) was tested, and the inhibition was 8.44% (inactive). In the case of `COc1ccc(F)cc1C(=O)COC(=O)c1n[nH]c(=O)c2ccccc12`, the inhibition is reported as 2.97% (inactive). `CCCCCCC(=O)Nc1nc(C)c(-c2csc(Nc3cccc(OC)c3)n2)s1` was tested, and the inhibition was 16.8% (inactive). In the case of `Oc1c(Cl)cc(Cl)c(Cl)c1Cc1c(O)c(Cl)cc(Cl)c1Cl`, the inhibition is reported as 27% (active). `COc1cc(NS(=O)(=O)c2ccc(NC(=O)c3ccc([N+](=O)[O-])cc3)cc2)ncn1` was tested, and the inhibition was 4.2% (inactive). With `CC(=O)NC1=NN(C(C)=O)C(C)(c2ccc(Cl)s2)S1` (stereo not given) the inhibition was -1.89% (inactive). `CC[N+](C)(CC)CCC[n+]1c(-c2ccccc2)c2cc(N)ccc2c2ccc(N)cc21` was tested, and the inhibition was 54.4% (active). With `Clc1ccc(-c2cc(COc3ccccc3)no2)cc1Cl` the inhibition was -8.92% (inactive). With `Cc1ccc(-n2c(SCC(=O)N3CCC(C(=O)O)CC3)nc3ccccc3c2=O)cc1C` the inhibition was 5.62% (inactive). For `CCOC(=O)N1CCN(C(=O)COCc2cc(-c3ccc4c(c3)OCO4)on2)CC1`, the inhibition was -4.28% (inactive). In the case of `O=C(NCCS(=O)(=O)N1CCN(c2ccccc2F)CC1)c1ccc(Br)o1`, the inhibition is reported as 3.82% (inactive). In the case of `COc1cccc(NC(=O)Nc2nnc(N3CCCCC3C)s2)c1` (stereo not given), the inhibition is reported as 43.8% (active). In the case of `CCOC(=O)[C@H]1CCC[C@@H](NS(=O)(=O)c2ccc(NC(C)=O)cc2)C1`, the inhibition is reported as 1.52% (inactive). With `O=C(Oc1ccc([N+](=O)[O-])cc1)c1ccc(Cl)c(S(=O)(=O)N2CCCCC2)c1` the inhibition was -1.4% (inactive). With `CCN(CC)C(=O)CSC(Nc1cccc(F)c1)=C(C#N)C#N` the inhibition was -5.27% (inactive). With `O=C(C(=O)N1CCc2ccccc2C1)c1c[nH]c2ccccc12` the inhibition was -0.44% (inactive). For `Cc1ccc(NC(=O)N2CCC(c3nc4c(nnn4Cc4c(F)cccc4Cl)c(=O)[nH]3)CC2)cc1`, the inhibition was 4.6% (inactive). `O=C(CCn1nnc2ccccc21)OCC(=O)c1ccc([N+](=O)[O-])cc1` was tested, and the inhibition was -1.86% (inactive). In the case of `N#Cc1c(C(F)(F)F)cc(-c2cccs2)nc1N1CCCCC1`, the inhibition is reported as 2.44% (inactive). In the case of `COC(=O)COc1cccc2c(=O)n(CC(=O)NCc3ccccc3)ccc12`, the inhibition is reported as -7.45% (inactive). For `COc1ccc(NS(=O)(=O)c2cc(NC(=O)CC(=O)c3ccc([N+](=O)[O-])cc3)ccc2C)cc1`, the inhibition was 27% (active). `Oc1ccc(C2Nc3cccc4cccc(c34)N2)cc1` was tested, and the inhibition was 53.6% (active). `COCCNC(=O)c1ccccc1NS(=O)(=O)c1ccc(C)c([N+](=O)[O-])c1` was tested, and the inhibition was -1.62% (inactive).
